# Screening results as filed in PubChem BioAssay.
# G9a block: qHTS Assay for Inhibitors of Histone Lysine Methyltransferase G9a. G9a H3K9 monomethylation, AlphaScreen, 2 h. Potency, µM (titrated, usually from 102 µM), without a hit: at the top dose activity, negative = inhibition, actives largely listed as inhibitors. 8.8% of 350,000 active. AID 504332, 2011; also: % is scaled to controls: 0 for no effect and ±100 for the full control effect; nearly all actives have a fitted effect of over 75% in size
#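 Compounds were preincubated with 20 nM G9a for 15 min, after which biotinylated H3K9 peptide (500 nM) and SAM (20 uM) started a 2 h room-temperature reaction. Monomethylated product was quantified by antibody-based AlphaScreen chemiluminescence.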
# HP1b chromo inh: HTS for Inhibitors of HP1-beta Chromodomain Interactions with Methylated Histone Tails; AlphaScreen HP1-beta / biotin-H3K9me3 peptide binding; Potency, µM (highest dose often 114 µM), for the others: top-dose activity change, negative = inhibition, most hits filed as inhibitors; 0.56% of 390,000 active; AID 540317, 2011; also: nearly all actives have a fitted effect of over 70% in size
#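 AlphaScreen: HP1-beta (50 nM) preformed 30 min with biotin-H3(1-18)K9me3 peptide (50 nM) in PBS pH 7.4, 0.01% Tween-20. Compound added for 30 min at RT, then streptavidin donor/nickel chelate acceptor beads (10 ug/mL) for 30 min.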
# Sfp inh: qHTS Assay for Inhibitors of Bacillus subtilis Sfp phosphopantetheinyl transferase (PPTase); 3.5% of 310,000 active; 4'-phosphopantetheinyl transferase ffp (Bacillus subtilis), Q9F4F7; Biochemical Sfp PPTase activity, qHTS; Potency, µM, for the others: largest response in the series, negative = inhibition, most hits filed as inhibitors;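 also: the enzyme is Sfp with the accession as filed and its product quenches rhodamine fluorescence; 0% = enzyme reaction without inhibitor and -100% = no enzyme wells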
#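 Compounds were incubated with enzyme (final 15 nM) for 15 min at room temperature before substrate addition started the reaction. Fluorescence at 525 nm excitation, 598 nm emission was recorded immediately and after 30 minutes.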
# ALOX12 inh: Primary qHTS assay for inhibitors of human arachidonate 12S-lipoxygenase (ALOX12): Round 2. Polyunsaturated fatty acid lipoxygenase ALOX12 (Homo sapiens), P18054. purified 12hLO, xylenol orange hydroperoxide absorbance. Potency, µM (highest dose often 108 µM), for the others: top-dose activity change, negative = inhibition, actives largely listed as inhibitors. 1.1% of 580,000 active. AID 1671190, 2021; also: % is scaled to controls: 0 for no effect and ±100 for the full control effect
#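 Purified human 12hLO at 150 nM in 25 mM Hepes, 0.01% Triton X-100, pH 7.0, preincubated 15 min at room temperature with compound. Reaction started with 40 uM arachidonic acid, 30 min at room temperature. Hydroperoxide measured by Fe-xylenol orange, 573/405 nm absorbance ratio.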
# BAZ2B inh: qHTS Assay for Inhibitors of BAZ2B | AID 504333, 2011 | Potency, µM (series often up to 114 µM), without a hit: top-dose activity change, negative = inhibition, usual class: inhibitors | 4.4% of 360,000 active | AlphaScreen BAZ2B-H3K14Ac peptide displacement | Bromodomain adjacent to zinc finger domain protein 2B (Homo sapiens), Q9UIF8; also: % is scaled to controls: 0 for no effect and ±100 for the full control effect; nearly all actives have a fitted effect of over 60% in size
#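 In this displacement format the biotinylated H3(5-23) peptide acetylated at Lys14 serves as ligand at 50 nM, with BAZ2B at 50 nM in PBS pH 7.4 containing 0.01% Tween-20. Donor and acceptor beads are 10 ug/mL final.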
# JMJD2A Tudor inh: qHTS Assay for Inhibitors of JMJD2A-Tudor Domain; Lysine-specific demethylase 4A (Homo sapiens), O75164; AlphaScreen JMJD2A-Tudor / H3K4me3 peptide binding; Potency, µM (doses to about 114 µM), inactives show top-dose activity change, negative = inhibition, hits mostly inhibitors; 4.4% of 390,000 active; also: % is scaled to controls: 0 for no effect and ±100 for the full control effect; nearly all actives have a fitted effect of over 50% in size
# Target sequence (O75164 whole entry, looked up, the tested form may be a part): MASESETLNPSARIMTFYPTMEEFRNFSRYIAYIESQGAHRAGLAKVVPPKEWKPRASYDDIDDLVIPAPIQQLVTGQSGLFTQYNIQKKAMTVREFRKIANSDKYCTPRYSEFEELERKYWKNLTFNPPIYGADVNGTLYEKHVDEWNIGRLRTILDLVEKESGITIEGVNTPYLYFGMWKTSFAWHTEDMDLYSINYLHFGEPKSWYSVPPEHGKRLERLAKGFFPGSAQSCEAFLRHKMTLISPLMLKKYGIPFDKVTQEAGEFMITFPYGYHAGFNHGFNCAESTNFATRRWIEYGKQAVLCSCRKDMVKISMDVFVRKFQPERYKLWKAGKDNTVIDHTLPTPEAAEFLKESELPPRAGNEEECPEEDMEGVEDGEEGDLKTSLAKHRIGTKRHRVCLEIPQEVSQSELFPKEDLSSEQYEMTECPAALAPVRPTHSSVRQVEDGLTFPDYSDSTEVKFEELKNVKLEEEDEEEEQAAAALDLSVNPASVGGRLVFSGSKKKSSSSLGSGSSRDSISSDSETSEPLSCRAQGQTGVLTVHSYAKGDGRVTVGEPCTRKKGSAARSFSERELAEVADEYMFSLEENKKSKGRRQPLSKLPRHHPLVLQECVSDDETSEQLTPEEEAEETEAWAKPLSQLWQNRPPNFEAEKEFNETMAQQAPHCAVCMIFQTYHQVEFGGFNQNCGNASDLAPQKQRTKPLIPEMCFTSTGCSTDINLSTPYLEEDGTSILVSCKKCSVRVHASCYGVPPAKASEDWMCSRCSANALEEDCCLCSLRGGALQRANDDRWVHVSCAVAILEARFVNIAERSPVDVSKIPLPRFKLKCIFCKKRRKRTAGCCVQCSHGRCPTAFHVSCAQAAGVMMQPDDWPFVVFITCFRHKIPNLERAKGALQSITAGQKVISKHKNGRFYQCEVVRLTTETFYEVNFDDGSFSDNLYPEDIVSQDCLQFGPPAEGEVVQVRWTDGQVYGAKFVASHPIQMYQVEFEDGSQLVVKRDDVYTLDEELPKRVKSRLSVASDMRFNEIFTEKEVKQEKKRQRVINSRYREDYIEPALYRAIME
# Active calls of the source: *; ? = inconclusive; . = not tested or not shown; ! = not active in a repeat; [ ] = another dose, or the depositor's remark. Shown are actives, neighbours in structure and some others; about 8.7% of the full set was active somewhere. Calls follow the shape of the dose curve; as a rule, active = well fitted curve in the direction sought with a large enough effect; inconclusive = small, poorly fitted or top-dose-only effect, or another doubt; inactive = no such curve, though single readings can be large; an effect the other way counts as inactive or inconclusive. Potency is read from the fitted curve at half-maximal effect.
SMILES,G9a block,HP1b chromo inh,Sfp inh,ALOX12 inh,BAZ2B inh,JMJD2A Tudor inh
Cc1ccc(C2CC(=O)N3CN(c4ccc(Br)cc4)CSC3=C2C#N)o1 (stereo not drawn),?,-6%,1.3µM*,?,56µM*,22µM*
COc1ccc(/C=C2\NC(=S)N(CC3CCCO3)C2=O)c(OC)c1 (stereo not drawn),39%[12.7 µM],20%,-6%,-29%,-30%,-20%
Cc1cccc(Nc2nc(N)nc(CN3CCN(c4ccc(F)cc4)CC3)n2)c1,45µM*,-2%,11%,?,-91%,56µM*
CC(=O)C1=C(C)NC(SCC(=O)c2ccc(F)cc2)=C(C#N)C1CC(C)C (stereo not drawn),3.5µM*,26%,14µM*,?,-29%,13µM*
Cc1ccc(C(=O)Nc2ccccc2C(=O)O)cc1S(=O)(=O)NC1CCCCC1,71µM*,24%,7%,437%,56µM*,-21%
CCOc1cc(Br)cc(/C=C2\SC(=Nc3ccccc3)NC2=O)c1O,.,12%,-26%,-16%,-37%,-31%
O=C(N/C(=C/c1ccco1)C(=O)N1CCCCCC1)c1ccccc1,45µM*,-15%,0%,13%,2%,-16%
CCOC(=O)c1nc(Nc2cccc(C)c2)c2ccccc2n1,10%,5%,15%,-10%,7%,50µM*!
Cc1c(Cl)cccc1NC(=O)C(C)C,.,.,.,5%,.,.
COc1ccc(-n2c(O)c(/C=N/NS(=O)(=O)c3cccc([N+](=O)[O-])c3)c3ccccc3c2=O)cc1OC,40µM*,3%,-14%,?,50µM*,?
c1cc2c3c(cccc3c1)/C(=N/OCC1CO1)C2 (stereo not drawn),.,.,.,-2%,.,.
C=CCSc1nc2ccccc2n2cnnc12,12%,0%,-2%,.,-14%,-16%
Cn1c(=O)c(=O)n(C)c2cc(N3CCCC3)c(NS(=O)(=O)c3ccc(Cl)cc3)cc21,?,29%,-10%,40µM*,-34%,-33%
COc1ccc(Cc2nc(=S)[nH][nH]2)cc1Br,-118%,?,35µM*,?,?,-18%[57.1 µM]
CCCOC(=O)c1ccc(Oc2coc3cc(O)ccc3c2=O)cc1,.,.,.,-3%,.,.
COc1ccc(NC(=O)N2C[C@@H]3C[C@H](C2)c2ccc(NC(=O)c4ccccc4)c(=O)n2C3)cc1,.,.,.,-23%,.,.
CN(C)CCCN(C(=O)COc1ccccc1)c1nc2c(F)cccc2s1,-46%,58%,-7%,-23%,-8%,-10%[11.4 µM]
COc1ccccc1N1CCCc2ncc(C(=O)N3CCC[C@@H]3c3ccc(F)cc3)cc21,.,.,.,17%[176 µM],.,.
O=C(Nc1ccc([C@@H](O)[C@H]2COCC(=O)N2CC2CCCCC2)cc1)C1CCC1,.,.,.,48%[176 µM],.,.
Cc1ccc(S(=O)(=O)N2CCN(C(=O)c3ccc(Br)o3)CC2)c(C)c1,79µM*,-17%,11%,?,-30%,-22%
O=C1CN(c2nc3ccccc3n3cnnc23)CC(=O)N1CCc1ccccc1,79µM*,31%,1%,?,-4%,-10%
S=C1NCCc2ccc(Cl)cc2C1c1ccccc1Cl (stereo not drawn),?,-27%,13%,32µM*,45µM*,?
CN(C)c1ccc(/C=N/NC(=O)c2ccccc2)cc1,-41%,28%,19%,15%,-30%,-17%
Cc1noc([C@H]2CCN(C(=O)c3ccnn3C)C[C@H]2NC(=O)C2CC2)n1,.,.,.,69%,.,.
COc1ccc(/C=N/Nc2ccc(C(=O)O)cc2)c(OC)c1OC,?,35%,13%,0%,19%,-23%
SMILES,G9a block,HP1b chromo inh,Sfp inh,ALOX12 inh,BAZ2B inh,JMJD2A Tudor inh
O=C(O)CCc1ccc(S(=O)(=O)Nc2ccc(OCc3ccccc3)cc2)cc1,45µM*,10%,28%,0%,-14%,-24%
NS(=O)(=O)c1ccc(NC(=S)NCCc2ccccc2)cc1,11µM*,-25%,7.9µM*,?,-25%,-27%
CN(C)c1ccc(C(CNS(=O)(=O)c2ccc([N+](=O)[O-])cc2)N2CCOCC2)cc1 (stereo not drawn),-3%[0.501 µM],-12%,.,2%,?,?
CCOc1cc(C2Sc3ccccc3NC3=C2C(=O)c2ccccc23)ccc1O (stereo not drawn),13µM*,?,.,?,.,14µM*
COc1ccc(OCC(=O)Nc2ccc3oc(-c4cccc(F)c4)nc3c2)cc1,.,.,.,9%,.,.
Cc1c(C(=O)NC2CCN(Cc3ccccc3)C2)oc2ccc(Br)cc12 (stereo not drawn),35µM*,2%,-1%,?,?,?
O=C1CN(C(=O)CNCc2ccc(Cl)cc2)c2ccccc2N1,25µM*,?,?,?,71µM*,10µM*
Cn1cccc1/C=C1\SC(=S)N(Nc2ccccc2)C1=O,.,?,-23%,?,20µM*,?
O=C(COc1ccc(Br)cc1Br)NC(=S)N1CCCc2ccccc21,8.9µM*,-6%,56µM*,.,50µM*,50µM*
C=CCOc1cccc(NC(=O)C2CCCCC2)c1,.,.,.,-5%,.,.
O=c1cc(O)nc(-c2ccccc2)s1,45µM*,-23%,13µM*,?,-14%,-9%[57.1 µM]
COc1ccc(NC(=S)N/N=C2/CCCc3c(C)cc(C)cc32)cc1,3%[59 µM],-2%,26%,0%,-6%,-24%
COc1ccc(OC)c(NC(=S)N(CCc2c(C)[nH]c3ccc(C)cc23)Cc2cccs2)c1,45µM*,7%,5%,-28%,?,?
Cc1ccc(C(=O)CC(c2ccc(Cl)cc2)S(=O)(=O)c2ccc(C)cc2)cc1 (stereo not drawn),.,.,.,0%,.,.
COc1ccc(NC(=O)CSc2nncn3c2cc2oc(C)cc23)c(OC)c1,.,.,.,-24%,.,.
O=C(Nc1nonc1-c1ccc2c(c1)CCCC2)c1cc(=O)c2ccccc2o1,.,.,.,-37%,.,.
Oc1cc2c(cc1O)[C@@H]1c3ccc(O)c(O)c3OC[C@]1(O)C2,.,.,32µM*,?,.,.
COC(=O)CC1Oc2ccc(C)cc2-n2cc(-c3ccc(C)cc3)nc21 (stereo not drawn),?,7%,.,?,50µM*,-29%
CCN(CC)c1ccc(NS(=O)(=O)c2ccc3c(c2)CCCN3C(C)=O)c(C)c1,11µM*,-5%[57 µM],.,3%,40µM*,50µM*
O=C(NCCNC(=O)C1CC1)c1cc2ccccc2[nH]1,.,.,.,11%,.,.
